Type in all cases: functional
For assay [1], the system named is Plasmodium falciparum. Kind of assay: GSK_TCMDC: Inhibition of Plasmodium falciparum 3D7 in whole red blood cells, using parasite LDH activity as an index of growth. Test compounds present at 2uM.
Assay [2] concerns Plasmodium falciparum. As to the kind of experiment: GSK_TCMDC: Inhibition of Plasmodium falciparum Dd2 in whole red blood cells, using parasite LDH activity as an index of growth. Test compounds present at 2uM.
The subject of a further assay is HepG2. As to the kind of experiment: GSK_TCMDC: Percent inhibition of human HepG2 cell line. Test compounds present at 10uM.

In general, Inhibition refers to how much of the control response was suppressed. A higher Inhibition goes with a response far below the control. Take `COc1ccc2c(c1C1CCN(CCCCNC(=O)c3ccc(NC(=O)c4ccc(Cl)cc4)cc3)CC1)CCCC2`: the Inhibition with Plasmodium falciparum [1] is on record as 100%; in the assay with Plasmodium falciparum [2], 99%; in the assay with HepG2, 19%.
In the same order, the values of `O=C(O)C(F)(F)F.O=c1[nH]ccc2nc(N[C@@H]3CCNC3)nc(Nc3cccc(S(=O)(=O)N4CCOCC4)c3)c12` are 90%, 98% and 0%.
In the same order, the values of `CCCN1CCN(c2cc(S(=O)(=O)Nc3ccc(C(=O)NCc4cccc(C(F)(F)F)c4)cc3)ccc2OC)CC1.O=C(O)C(F)(F)F` are 92%, 8% and 27%.
For `CC(C)(C)Oc1ccc(CC2NC3(C(=O)N(Cc4ccc(C(C)(C)C)cc4)c4ccccc43)C3C(=O)N(c4ccc(Br)cc4)C(=O)C23)cc1` (stereo not given), the Inhibition came out at 94% in the assay with Plasmodium falciparum [1], 94% in the assay with Plasmodium falciparum [2] and 24% in the assay on HepG2.
For the compound `Br.CC1(C)NC(N)=NC(=N)N1OCCCCOc1ccc(Cl)cc1C1CCCCC1`, the Inhibition with Plasmodium falciparum [1] came out at 93%; in the assay with Plasmodium falciparum [2], 97%; in the assay with HepG2 it was 56%.
In the same order, the values of `O=C(NCCc1ccccc1)N(Cc1cccc(-c2ccc(CNCc3ccc4c(c3)OCO4)cc2)c1)C1CCN(Cc2ccccc2)CC1.O=C(O)C(F)(F)F` are 94%, 70% and 11%.
In the same order, the values of `O=[N+]([O-])c1ccccc1C=NN=c1cc[nH]c2ccccc12` are 100%, 98% and 3%.
In the same order, the values of `CO/C(=C\C=C\c1cc2cc(Cl)c(Cl)cc2[nH]1)C(=O)NCCCN1CCN(C2CCCCC2)CC1` are 99%, 97% and 60%.
Regarding `CC1CNC(c2ccc(NC(=O)c3ccc(C(=O)Nc4ccc(C5=NC(C)CN5)cc4)cc3)cc2)=N1.CS(=O)(=O)O` (stereo not given), the Inhibition in the assay with Plasmodium falciparum [1] was 99%; in the assay with Plasmodium falciparum [2], 100%; in the assay with HepG2, 15%.
On to `CCCc1c(C(=O)Nc2ccc3c(c2)CCN(C2CCC2)CC3)cnn1-c1ccc(Cl)cc1.O=C(O)C(F)(F)F`, for which the Inhibition with Plasmodium falciparum [1] was 92%; in the assay on Plasmodium falciparum [2] it was 12%; in the assay with HepG2, 64%.
`COc1ccc(CCNCc2cc3c(C(C)(C)C)nn(-c4ccc(Cl)cc4)c3[nH]c2=O)cc1OC`: the Inhibition is given as 100% with Plasmodium falciparum [1], 99% with Plasmodium falciparum [2] and 13% with HepG2.
The like results for `CC(Cc1ccc(OCCN2CCN(c3ccc(Cl)cc3)CC2)cc1)NCC(O)c1cccc(C(F)(F)F)c1.Cl` (stereo not given) were, in that order, 99%, 96% and 97%.
As for `COC(=O)c1cc(C(O)CNC(C)CCCc2ccccc2)ccc1O.Cl` (stereo not given), the Inhibition in the assay on Plasmodium falciparum [1] turned out to be 99%; in the assay with Plasmodium falciparum [2], 97%; in the assay on HepG2, 17%.
The like results for `CC(=O)Nc1ccc(OCCN(Cc2ccccc2OC(F)(F)F)c2ccc(C(F)(F)F)c(C#N)c2)c(Cl)c1` were, in that order, 96%, 96% and 8%.
With `Cc1cccc2nc(-c3ccc(-c4cccc(NC(=O)Nc5ccc(F)c(F)c5F)c4)cc3)[nH]c12`, the Inhibition is 100% with Plasmodium falciparum [1], 89% in the assay on Plasmodium falciparum [2] and 40% in the assay with HepG2.
On to `CCC(=Cc1cccc([N+](=O)[O-])c1)C(=O)NCC1CCN(c2nc3cc(OC)c(OC)cc3c(=N)[nH]2)CC1.Cl`, for which the Inhibition in the assay with Plasmodium falciparum [1] turned out to be 100%; in the assay with Plasmodium falciparum [2], 62%; with HepG2, 25%.
The like results for `O=C(NC1CCN(c2ccnc3ccccc23)C1)c1cccc(C(F)(F)F)c1.O=C(O)C(F)(F)F` (stereo not given) were, in that order, 94%, 86% and 28%.
In the same order, the values of `Cc1cc(OCCN2CCCCC2)ccc1NC(=O)c1cccc2c(=O)n(Cc3ccc(Cl)cc3)cnc12` are 88%, 56% and 100%.
Regarding `COc1cc(NC(=O)c2cc([N+](=O)[O-])ccc2NC(=O)CNC2CCCCC2C)cc(OC)c1` (stereo not given), the results for the Inhibition in the assay on Plasmodium falciparum [1], in the assay on Plasmodium falciparum [2] and with HepG2 were 87%, 78% and 0%, respectively.
In the same order, the values of `COc1cc2nc(-c3ccccc3)nc(N3CCN(C(=O)c4ccco4)CC3)c2cc1OC` are 89%, 87% and 0%.
The like results for `COc1ccc2nccc(N3CCC(O)(CCNCc4ccc5c(n4)NC(=O)CO5)CC3)c2n1.Cl` were, in that order, 100%, 24% and 18%.
The like results for `O=C(Nc1cccc(-c2nn3ccccc3c2-c2ccnc(Nc3ccccc3)n2)c1)c1c(F)cccc1F` were, in that order, 98%, 98% and 69%.
For `COc1ccc2c(=NN=Cc3cccnc3)cc(C)[nH]c2c1`, the Inhibition in the assay with Plasmodium falciparum [1] is 85%; in the assay with Plasmodium falciparum [2] it was 12%; in the assay on HepG2, 0%.
The like results for `Nc1nccc2ccc(-c3ccc(NC(=O)Nc4cc(C(F)(F)F)ccc4F)cc3)cc12.O=C(O)C(F)(F)F` were, in that order, 100%, 100% and 99%.
Turning to `O=c1sn(-c2csc3ccccc23)c2ccccc12`, the Inhibition was determined as 94% with Plasmodium falciparum [1], 54% in the assay on Plasmodium falciparum [2] and 14% with HepG2.
The like results for `Cc1cc(-c2ccc(NC(=O)c3coc4ccc(N5CC(C)N(C)C(C)C5)cc34)cc2C)cc(C)n1.Cl` (stereo not given) were, in that order, 94%, 62% and 13%.
As for `CCNc1cc(C(=O)N[C@@H](Cc2ccc(Cl)cc2)[C@H](O)CNC2CCCCC2)cc(N2CCCCS2(=O)=O)c1.Cl`, the Inhibition in the assay on Plasmodium falciparum [1] worked out at 98%; in the assay on Plasmodium falciparum [2], 99%; with HepG2 it was 6%.
In the same order, the values of `CCCCCc1cc(OC(C)=O)c2c(c1)OC(C)(C)C=C2C1=CCN(Cc2ccccc2)CC1.O=C(O)/C=C/C(=O)O` are 97%, 88% and 14%.
As to `CN(C)c1ccc(NC(=O)Nc2ccnc3ccc(Br)cc23)cc1.Cl`, the figures for the Inhibition in the assay with Plasmodium falciparum [1], in the assay on Plasmodium falciparum [2] and in the assay with HepG2 were 91%, 21% and 0%, respectively.
In the same order, the values of `CN(CC1CCC(NC(=O)/C=C/c2ccc(Cl)c(Cl)c2)CC1)C1CCC(c2c[nH]c3ccccc23)CC1` (stereo not given) are 99%, 53% and 53%.
